# Assay results: PubChem BioAssay (NCATS)
# Records with an inconclusive call do not appear. Calls of active or inactive are those of the source. Unless noted, calls follow the shape of the full dose curve.
# What was measured:
# [1] = target: Estrogen receptor (Homo sapiens) (UniProt P03372); experiment: qHTS assay for small molecule antagonists of estrogen receptor alpha signaling (AID 588513; active = well fitted curve in the direction sought with a large enough effect in the signal ratio, with a control signal flat, not every such curve was filed as active; the % refers to the signal ratio; also: % is scaled to controls: 0 for no effect and ±100 for the full control effect)
# Summary of the method: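 ER-alpha-UAS-bla GripTite HEK 293 cells in 2% charcoal/dextran-treated FBS medium; compounds titrated (1:2, duplicate), then stimulated with 0.5 nM 17-beta-estradiol for 18 h at 37C. CCF4 beta-lactamase fluorescence; Hill-fit IC50 and efficacy.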
# [2] = target: Estrogen receptor (Homo sapiens) (UniProt P03372); experiment: qHTS assay for small molecule agonists of estrogen receptor alpha signaling (AID 588514);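 also: 0% = vehicle only and 100% = reference agonist; nearly all actives have a fitted effect of over 70% in size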
# Summary of the method: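 Fluorescence from CCF4 cleavage reports ER-alpha-driven beta-lactamase expression in HEK 293 cells treated 18 hrs at 37 C. Data normalized to 17-beta-estradiol (20 nM) and DMSO, fitted to Hill equation.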
# [3] = qHTS assay for small molecule antagonists of peroxisome proliferator-activated receptor delta signaling (AID 588535); conditions: HEK293T PPARd-UAS-bla, beta-lactamase FRET ratio, 18 h; 460 nm channel;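 also: cells co-treated with a PPAR-delta agonist as stimulator during compound exposure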
# Summary of the method: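 Antagonist-mode qHTS using GeneBLAzer PPAR-delta-UAS-bla HEK293T cells; compound exposure 18 hrs at 37 C over a titration. Ratiometric CCF4 fluorescence at 460/530 nm; concentration-response points fitted to the Hill equation.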
# [4] = target: Vitamin D3 receptor (Homo sapiens) (UniProt P11473); experiment: qHTS assay for small molecule antagonists of vitamin D receptor signaling (AID 588541);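 also: receptor activated by calcitriol during compound treatment; series mostly up to about 77 µM; % is scaled to controls: 0 for no effect and ±100 for the full control effect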
# Summary of the method: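 Antagonist-mode beta-lactamase reporter assay: HEK293T VDR-UAS-bla cells were exposed to titrated compound alongside 1-alpha,25-dihydroxyvitamin D3 at 3 nM final for 16 h. Values were normalized to the 50 nM agonist control and DMSO basal, with IC50 and efficacy from Hill equation fits.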
# [5] = target: Vitamin D3 receptor (Homo sapiens) (UniProt P11473); experiment: qHTS assay for small molecule agonists of vitamin D receptor signaling (AID 588543);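 also: 0% = DMSO basal and 100% = reference agonist control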
# Summary of the method: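 VDR-UAS-bla HEK293T cells, 2000/well, 2% charcoal-stripped FBS; compound titration 16 h at 37 C; CCF4 beta-lactamase ratio read. Normalized to 50 nM 1-alpha,25-dihydroxyvitamin D3 (100%) and DMSO; Hill fit gives EC50, efficacy.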
# [6] = qHTS assay for small molecule agonists of retinoid X receptor alpha signaling (AID 588544); conditions: HEK293T RXRa-UAS-bla, beta-lactamase reporter, 18 h; 530 nm emission;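 as to activation: 0% = DMSO basal wells and 100% = reference agonist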
# [7] = target: Retinoic acid receptor RXR-alpha (Homo sapiens) (UniProt P19793); experiment: as above
# [8] = qHTS assay for small molecule antagonists of retinoid X receptor alpha signaling (AID 588546; active = well fitted inhibition curve with a large enough effect in the signal ratio, with a control signal flat, not every such curve was filed as active; the % refers to the signal ratio;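 also: cells stimulated with 9-cis-retinoic acid as agonist; % is scaled to controls: 0 for no effect and ±100 for the full control effect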); conditions: HEK293T RXRa-UAS-bla, beta-lactamase ratio, antagonist mode; measured here: W530 green channel, cytotoxicity proxy
# Summary of the method: (§1)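 Beta-lactamase reporter inhibition, read as CCF4 fluorescence ratio (ex 405, em 460/530 nm) after 2 h at RT. HEK293T UAS-bla cells, 2500/well, were stimulated with 9-cis-RA at 500 or 100 nM final alongside test compound for 18 h at 37 C.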
# [9] = target: Retinoic acid receptor RXR-alpha (Homo sapiens) (UniProt P19793); experiment: as above; conditions: HEK293T RXRa-UAS-bla, beta-lactamase ratio, antagonist mode
# Summary of the method: as §1
# [10] = target: Thyroid hormone receptor beta (Homo sapiens) (UniProt P10828); experiment: qHTS assay for small molecule antagonists of thyroid hormone receptor beta signaling (AID 588547; active = well fitted inhibition curve with a large enough effect in the signal ratio, with a control signal flat, not every such curve was filed as active; the % refers to the signal ratio;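 also: cells stimulated with 0.4 nM T3 agonist during compound exposure; series mostly up to about 77 µM; % is scaled to controls: 0 for no effect and ±100 for the full control effect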); conditions: TR-UAS-bla HEK293, beta-lactamase ratio, antagonist mode, 18 h
# Summary of the method: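 Inhibition of T3-driven (0.4nM final) beta-lactamase reporter activity was measured over 0.59 nM to 92 uM compound after 18 h at 37 C. The cells were GripTite HEK293 TR-UAS-bla in charcoal/dextran-stripped serum, with CCF4 ratio read-out and IC50 from Hill fits.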
# [11] = qHTS assay for small molecule activators of the p53 signaling pathway (AID 651743; active = well fitted activation curve with a large enough effect in the signal ratio, not every such curve was filed as active; the % refers to the signal ratio; also: series mostly up to about 92 µM; % of control where 0% means no effect); conditions: HCT-116 p53RE-bla, beta-lactamase FRET ratio, 16 h; activation: stronger effect = higher value
# Summary of the method: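 A beta-lactamase reporter under p53 response element control, stably carried by HCT-116 cells, reported pathway activation. Test compounds were applied for 16 hours at 37 C, and fluorescence was measured 2 hours after adding the B/G FRET substrate.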
# [12] = qHTS assay for environmental chemicals that activate the Aryl hydrocarbon Receptor (AhR) signaling pathway (AID 651777; active = well fitted curve in the direction sought with a large enough effect; an effect the other way counts as inactive or inconclusive; also: % of control where 0% means no effect; nearly all actives have a fitted effect of over 15% in size); conditions: 1A2-DRE human hepatoma cells, luciferase, 24 h; activation: stronger effect = higher value
# Summary of the method: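 Human hepatoma 1A2-DRE cells, stably carrying a dioxin response element and CYP1A2 promoter driving luciferase, were exposed to compounds for 24 hr at 37 C and 5% CO2. Luciferase signal was then read after 30 min One-Glo at room temperature.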
# [13] = target: Peroxisome proliferator-activated receptor alpha (Homo sapiens) (UniProt Q07869); experiment: qHTS assay for small molecule agonists of the peroxisome proliferator-activated receptor alpha (PPARalpha) signaling pathway (AID 651778; active = well fitted curve in the direction sought with a large enough effect; an effect the other way counts as inactive or inconclusive; also: % of control where 0% means no effect); conditions: PathHunter PPARalpha complementation, chemiluminescence, 6 h; max response: stronger effect = higher value
# Summary of the method: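 Chemiluminescence from complemented enzyme reported PPARalpha activation in cells after 6 hr of compound treatment at 37 C. The detection reagent was incubated for 60 min at room temperature, and compounds were scored as agonists.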
# [14] = qHTS assay for small molecule agonists of the antioxidant response element (ARE) signaling pathway measured by Nrf2-dependant transcriptional activity - cell viability counter screen (AID 720653; active = well fitted curve in the direction sought with a large enough effect in the repeat runs; an effect the other way counts as inactive or inconclusive; also: % is scaled to controls: 0 for no effect and ±100 for the full control effect); conditions: ARE-bla HepG2 viability, CellTiter-Glo ATP luminescence, 16 h; max response: stronger effect = lower value
# Summary of the method: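 Cytotoxicity counter screen: intracellular ATP quantified by CellTiter-Glo luminescence in the same ARE-bla HepG2 plates, after 16 h compound exposure and a 2 h beta-lactamase substrate step.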
# [15] = qHTS assay for cell viability of HEK293 cells (AID 743288; active = well fitted curve in the direction sought with a large enough effect; an effect the other way counts as inactive or inconclusive; also: % is scaled to controls: 0 for no effect and ±100 for the full control effect; nearly all actives have a fitted effect of over 50% in size); conditions: ATP luminescence (CellTiter-Glo), 18 h; max response: stronger effect = lower value
# Summary of the method: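 Steps: plate 2,000 parental HEK293 cells per well; incubate ≥5 h, 37 C; add compounds in DMSO; incubate 18 h, 37 C; add CellTiter-Glo; wait 30 min at room temperature; read luminescence.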
# [16] = qHTS assay for cell viability of the p53RE-bla HCT-116 cell line (AID 743292; active = well fitted curve in the direction sought with a large enough effect; an effect the other way counts as inactive or inconclusive; also: % is scaled to controls: 0 for no effect and ±100 for the full control effect; nearly all actives have a fitted effect of over 55% in size)
# Summary of the method: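 CellSensor p53RE-bla HCT-116 cells, 4,000/well, preincubated 5 h at 37 C, then exposed to compounds in DMSO for 16 h at 37 C. Viability read as CellTiter-Glo luminescence (intracellular ATP) after 30 min at room temperature.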
# [17] = target: Nuclear receptor subfamily 1 group I member 2 (Rattus norvegicus) (UniProt Q9R1A7); experiment: qHTS assay for small molecule activators of the rat pregnane X receptor (rPXR) signaling pathway (AID 651751; call rule not given here; also: 0% is about no effect); conditions: rPXR reporter cells, luciferase (One-Glo), 24 h
# [18] = qHTS assay for small molecule activators of the human pregnane X receptor (PXR) signaling pathway (AID 720659; call rule not given here; also: 0% is about no effect)
# [19] = target: Thyroid hormone receptor beta (Homo sapiens) (UniProt P10828); experiment: qHTS assay for small molecule agonists of thyroid hormone receptor beta signaling (AID 588545);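 also: 0% = DMSO only and 100% = 10 nM T3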
# Summary of the method: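 Stimulation of a TR-driven beta-lactamase reporter was quantified in GripTite HEK 293 cells. Compound series ran for 18 hrs; curves were normalized to T3 and DMSO controls and fitted to yield EC50.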
# [20] = qHTS assay for small molecule agonists of the antioxidant response element (ARE) signaling pathway measured by Nrf2-dependant transcriptional activity (AID 720636; active = well fitted curve in the direction sought with a large enough effect in the repeat runs; an effect the other way counts as inactive or inconclusive; also: % of control where 0% means no effect)
# Summary of the method: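 ARE-luc HepG2 cells carrying an Nrf2-responsive luciferase reporter were plated in medium with 1% dialyzed FBS, left 6 hr at 37 C to attach, then exposed to compound for 16 hr. Luciferase luminescence was read after ONE-Glo addition.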
# Chain of Thyroid hormone receptor beta (Homo sapiens) (P10828 whole entry, looked up): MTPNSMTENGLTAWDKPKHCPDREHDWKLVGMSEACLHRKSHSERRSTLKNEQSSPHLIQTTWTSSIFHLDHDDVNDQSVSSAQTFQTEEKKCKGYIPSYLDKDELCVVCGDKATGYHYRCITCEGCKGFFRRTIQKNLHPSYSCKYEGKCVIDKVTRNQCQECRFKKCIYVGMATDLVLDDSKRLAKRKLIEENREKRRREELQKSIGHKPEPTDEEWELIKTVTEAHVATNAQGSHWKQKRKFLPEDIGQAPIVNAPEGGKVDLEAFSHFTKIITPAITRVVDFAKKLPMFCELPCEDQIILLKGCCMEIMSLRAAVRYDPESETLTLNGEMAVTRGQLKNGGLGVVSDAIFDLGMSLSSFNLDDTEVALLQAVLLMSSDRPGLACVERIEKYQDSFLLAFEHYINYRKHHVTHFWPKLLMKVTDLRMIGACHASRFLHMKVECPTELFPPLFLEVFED
# Chain of Nuclear receptor subfamily 1 group I member 2 (Rattus norvegicus) (Q9R1A7 whole entry, looked up): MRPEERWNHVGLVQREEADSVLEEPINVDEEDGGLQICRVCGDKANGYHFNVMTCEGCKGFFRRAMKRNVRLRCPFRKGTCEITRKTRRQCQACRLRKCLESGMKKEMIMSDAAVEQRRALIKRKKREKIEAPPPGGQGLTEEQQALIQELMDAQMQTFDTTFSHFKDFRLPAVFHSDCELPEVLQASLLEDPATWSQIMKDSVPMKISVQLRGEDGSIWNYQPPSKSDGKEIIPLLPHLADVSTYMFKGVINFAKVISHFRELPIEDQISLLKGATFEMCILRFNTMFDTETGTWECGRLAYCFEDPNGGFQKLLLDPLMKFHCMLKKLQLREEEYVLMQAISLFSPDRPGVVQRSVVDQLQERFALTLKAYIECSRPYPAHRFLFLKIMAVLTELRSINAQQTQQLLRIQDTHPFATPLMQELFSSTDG
# Chain of Retinoic acid receptor RXR-alpha (Homo sapiens) (P19793 whole entry, looked up): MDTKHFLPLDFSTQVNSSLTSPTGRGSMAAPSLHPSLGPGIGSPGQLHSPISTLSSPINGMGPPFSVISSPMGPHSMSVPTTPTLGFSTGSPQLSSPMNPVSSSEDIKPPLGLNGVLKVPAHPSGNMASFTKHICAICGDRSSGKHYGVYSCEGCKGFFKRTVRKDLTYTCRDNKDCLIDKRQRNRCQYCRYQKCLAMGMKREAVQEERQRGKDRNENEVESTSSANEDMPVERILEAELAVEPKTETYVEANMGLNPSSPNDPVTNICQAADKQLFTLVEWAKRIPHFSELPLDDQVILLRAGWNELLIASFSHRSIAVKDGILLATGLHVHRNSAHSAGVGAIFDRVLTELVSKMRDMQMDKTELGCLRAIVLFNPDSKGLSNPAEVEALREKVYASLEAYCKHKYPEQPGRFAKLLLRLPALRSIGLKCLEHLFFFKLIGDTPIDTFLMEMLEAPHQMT
# Chain of Vitamin D3 receptor (Homo sapiens) (P11473 whole entry, looked up): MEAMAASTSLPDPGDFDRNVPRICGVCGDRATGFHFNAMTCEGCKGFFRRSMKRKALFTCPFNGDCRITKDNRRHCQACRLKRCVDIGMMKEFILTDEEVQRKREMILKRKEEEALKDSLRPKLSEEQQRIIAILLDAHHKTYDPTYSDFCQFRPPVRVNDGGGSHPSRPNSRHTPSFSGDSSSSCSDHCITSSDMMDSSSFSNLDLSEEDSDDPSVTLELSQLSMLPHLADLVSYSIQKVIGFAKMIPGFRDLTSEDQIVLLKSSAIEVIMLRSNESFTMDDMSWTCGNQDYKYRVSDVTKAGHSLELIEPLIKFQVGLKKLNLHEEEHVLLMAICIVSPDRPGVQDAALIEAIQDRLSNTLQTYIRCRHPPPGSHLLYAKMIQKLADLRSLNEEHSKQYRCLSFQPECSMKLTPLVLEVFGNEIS
# Chain of Peroxisome proliferator-activated receptor alpha (Homo sapiens) (Q07869 whole entry, looked up): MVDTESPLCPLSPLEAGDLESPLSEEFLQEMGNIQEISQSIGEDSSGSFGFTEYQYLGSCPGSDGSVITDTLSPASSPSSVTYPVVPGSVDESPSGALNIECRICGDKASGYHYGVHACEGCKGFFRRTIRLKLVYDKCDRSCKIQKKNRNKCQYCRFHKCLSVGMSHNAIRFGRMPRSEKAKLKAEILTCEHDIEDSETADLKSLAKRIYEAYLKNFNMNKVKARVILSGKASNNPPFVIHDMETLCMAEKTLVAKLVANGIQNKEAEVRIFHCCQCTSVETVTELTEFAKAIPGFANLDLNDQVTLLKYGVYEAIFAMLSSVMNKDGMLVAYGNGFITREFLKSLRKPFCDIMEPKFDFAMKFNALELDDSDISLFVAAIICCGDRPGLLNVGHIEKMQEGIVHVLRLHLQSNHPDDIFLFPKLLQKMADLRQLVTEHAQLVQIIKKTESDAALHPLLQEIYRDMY
# Chain of Estrogen receptor (Homo sapiens) (P03372 whole entry, looked up): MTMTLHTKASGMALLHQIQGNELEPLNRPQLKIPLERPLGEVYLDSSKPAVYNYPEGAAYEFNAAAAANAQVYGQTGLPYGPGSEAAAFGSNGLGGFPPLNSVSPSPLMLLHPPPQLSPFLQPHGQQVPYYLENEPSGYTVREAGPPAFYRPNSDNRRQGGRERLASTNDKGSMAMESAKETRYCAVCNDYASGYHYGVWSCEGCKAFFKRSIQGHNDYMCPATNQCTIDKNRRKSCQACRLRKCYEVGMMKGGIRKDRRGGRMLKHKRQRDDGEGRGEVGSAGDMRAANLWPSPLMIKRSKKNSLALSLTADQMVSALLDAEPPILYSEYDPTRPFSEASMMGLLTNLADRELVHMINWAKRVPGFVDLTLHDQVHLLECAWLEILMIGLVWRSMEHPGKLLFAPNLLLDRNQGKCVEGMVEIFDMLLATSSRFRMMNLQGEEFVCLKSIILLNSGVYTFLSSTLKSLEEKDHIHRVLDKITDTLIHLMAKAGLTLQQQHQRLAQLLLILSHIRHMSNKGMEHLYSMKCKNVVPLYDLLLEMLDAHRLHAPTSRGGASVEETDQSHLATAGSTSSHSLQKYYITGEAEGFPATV
SMILES,Potency [1],Potency [2],max response [3] [%],Potency [4],outcome [5],max response [6] [%],Potency [7],max response [8] [%],max response [9],activity change % (negative = inhibition) [10],activation [11],activation [12],max response [13],max response [14],max response [15],Potency [16],max response [17],outcome [18],Potency [19],Potency [20]
CC(C)C(=O)OCC(C)(C)C(O)C(C)C (centres undefined),inactive,inactive,1.76,inactive,inactive,6.96,inactive,-13.9,-10.9% (inactive),-5.03% (inactive),-2.18% (inactive),-2.96% (inactive),-0.497% (inactive),-3.28% (inactive),-9.28% (inactive),inactive,-1.98% (inactive),inactive,–,–
NN(c1ccccc1)c1ccccc1,inactive,inactive,23.6,inactive,inactive,-8.85,inactive,-11.7,-14.4% (inactive),4.53% (inactive),-3.49% (inactive),3.15% (inactive),-1.16% (inactive),-7.4% (inactive),–,inactive,1.92% (inactive),–,inactive,inactive
O=C(O)CCCCCCCCCCC(=O)O,inactive,inactive,18.9,inactive,inactive,0.198,inactive,2.61,7.09% (inactive),17.5% (inactive),–,3.26% (inactive),-1.09% (inactive),-6.19% (inactive),–,inactive,0.83% (inactive),inactive,–,–
N[C@@H]1[C@@H](O)[C@H](O)[C@@H](CO)O[C@H]1O,inactive,inactive,8.04,inactive,–,-2.29,inactive,-16.6,6.05% (inactive),–,-3.01% (inactive),2.2% (inactive),-1.62% (inactive),-11.9% (inactive),-8.29% (inactive),inactive,-3.38% (inactive),inactive,inactive,inactive
CCCCCCCCCCCCCc1ccccc1,inactive,inactive,21.6,inactive,inactive,-8.78,inactive,-13.4,-2.52% (inactive),11.3% (inactive),1.08% (inactive),2.83% (inactive),-0.643% (inactive),-7.31% (inactive),4.66% (inactive),inactive,0.527% (inactive),inactive,inactive,inactive
C=Cc1ccccc1Br,inactive,inactive,-10.1,–,inactive,-4.64,inactive,1.9,-9.99% (inactive),-5.89% (inactive),-6.55% (inactive),1.62% (inactive),0.716% (inactive),-11.1% (inactive),-11.7% (inactive),inactive,-0.877% (inactive),inactive,inactive,inactive
